Test results as given in PubChem BioAssay (NCATS).
Values joined by “and” are separate entries in the source; they are usually repeats but may differ in a detail not shown here. Equal entries are not always repeated. Results filed as inconclusive are left out. Active and inactive are the calls of the source. Unless noted, calls come from the whole dose curve; as a rule, active = well fitted curve in the direction sought with a large enough effect; inconclusive = small, poorly fitted or top-dose-only effect, or another doubt; inactive = no such curve, though single readings can be large; an effect the other way counts as inactive or inconclusive.

How the values were obtained:
[1] = Cell Viability - N2a (AID 540); settings: N2a mouse neuroblastoma cell viability; activity change, negative = cytotoxicity: at 92.2 µM (top of the series); note: nearly all actives have a fitted effect of over 45% in size; note: potency is the fitted concentration of half-maximal effect;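 for activity change, negative = cytotoxicity: plate controls were DMSO alone for no effect and tamoxifen control for full effect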
Summary of the method: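 Mouse neuroblastoma N2a cells, 1500/well, exposed to compounds 40 h at 37 °C in complete medium. Viability measured as cellular ATP by CellTiter-Glo luminescence; AC50 from Hill fits of concentration-response.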

[2] = Cell Viability - Renal Proximal Tubule (AID 545); settings: renal proximal tubule cells viability, primary cells of rat origin; at 91.7 µM (top of the series); note: nearly all actives have a fitted effect of over 40% in size
Summary of the method: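 Luminescent ATP signal (CellTiter-Glo) served as the viability read-out after 40 hr compound exposure of freshly isolated rat proximal tubule cells at 37 °C. Concentration-dependent ATP loss was fitted with the Hill equation to give AC50.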

[3] = Cellular Toxicity (caspase-3) Jurkat (AID 655); settings: Jurkat caspase-3 activation, luminescence, DMSO = 0%, tamoxifen = 100%; at 92.2 µM (top of the series);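 note: cells exposed to compound for 16 h at 37 °C before reading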
Summary of the method: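 5000 Jurkat cells/well; compound 16 hr, 37 °C; Caspase-Glo 3/7 added, 20 min RT; luminescence read. Norm: DMSO = 0%, tamoxifen 100 uM = 100%. AC50, Hill model.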

[4] = MultiTox-Fluor Cytotoxicity Assay - LYMP1-002 - Live Cells (AID 955);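 note: cells exposed to compound for 16 hours; % is set by controls: 0 for no effect and ±100 for the full control effect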
Summary of the method: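 Human lymphoblastoid LYMP1-002 cells, 2500/well, treated 16 h at 37 C in complete medium. Live-cell protease activity via GF-AFC fluorescence (Ex/Em 405/510) after 60 min reagent incubation; AC50 from Hill fits.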

[5] = MultiTox-Fluor Cytotoxicity Assay - LYMP1-003 - Dead Cells (AID 961);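 note: cells exposed to compound for 16 h at 37 °C; nearly all actives have a fitted effect of over 70% in size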
Summary of the method: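 LYMP1-003 lymphoblastoid, 2500 cells/well, 5 hr settle then 16 hr cpd at 37 C; MultiTox-Fluor reagent 60 min RT; Ex/Em 485/520 dead-cell signal; norm. DMSO = 0%, 15 uM tetraoctylammonium bromide = 100%; Hill AC50.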

[6] = Cell Viability - LYMP1-003 - Assay at 24 hr (AID 963);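 note: plate controls were DMSO only for no effect and tetraoctylammonium bromide positive control for full effect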
Summary of the method: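 Human lymphoblastoid LYMP1-003 cells, 2500/well, treated 24 h at 37 C in complete medium. Viability read as intracellular ATP by CellTiter-Glo luminescence after 30 min at room temperature; AC50 from Hill-equation fits of qHTS concentration-response.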

[7] = Cell Viability - LYMP2-003 (AID 965);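 note: cells exposed to compounds for 24 h before reading; 0% = DMSO only and full effect = 92 µM tetraoctylammonium bromide; nearly all actives have a fitted effect of over 50% in size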
Summary of the method: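 Seed 2500 lymphoblastoid cells/well; incubate 5 hr, 37 C; add compounds; incubate 24 hr, 37 C; add CellTiter-Glo, 30 min RT; read luminescence. AC50 from Hill fit.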

[8] = Cell Viability - LYMP2-009 (AID 968);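 note: 0% = DMSO alone and the full-kill end = tetraoctylammonium bromide at 92 µM; nearly all actives have a fitted effect of over 55% in size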
[9] = Cell Viability - LYMP2-015 (AID 971);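 note: 0% = DMSO only and full effect = 92 µM tetraoctylammonium bromide; nearly all actives have a fitted effect of over 55% in size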
Summary of the method: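 LYMP2-015 human lymphoblastoid cells (2500/well) in complete medium, compound-treated 24 h at 37 C; viability read as cellular ATP by CellTiter-Glo luminescence after 30 min at room temperature. AC50 from Hill-equation fits of qHTS concentration-response data.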

[10] = Cell Viability - LYMP2-019 (AID 973);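 note: 0% = DMSO alone and full effect = 92 µM tetraoctylammonium bromide; nearly all actives have a fitted effect of over 55% in size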
Summary of the method: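 Human lymphoblastoid LYMP2-019 cells (2500/well) preincubated 5 h at 37 C, then treated 24 h at 37 C in complete medium. Viability by CellTiter-Glo ATP luminescence after 30 min at room temperature; AC50 from Hill fits.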

[11] = Cell Viability - LYMP2-021 (AID 974);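 note: compound exposure lasts 24 hours at 37 °C; % is set by controls: 0 for no effect and ±100 for the full control effect; nearly all actives have a fitted effect of over 55% in size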
Summary of the method: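 Human lymphoblastoid LYMP2-021 cells, 2500/well in complete medium, treated 24 hours at 37 C. Intracellular ATP by CellTiter-Glo luminescence (30 min, RT); AC50 from Hill fits of concentration-response.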

[12] = Cell Viability - LYMP2-025 (AID 976);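 note: plate controls were DMSO only for no effect and tetraoctylammonium bromide control for full effect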
Summary of the method: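 Human lymphoblastoid LYMP2-025 cells, 2500/well, exposed 24 h at 37 C in complete medium in 1536-well qHTS. Viability as cellular ATP by CellTiter-Glo luminescence; AC50 from Hill fits of concentration-response data.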

[13] = Cell Viability - LYMP2-002 (AID 977);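 note: plate controls were DMSO only for no effect and 92 µM tetraoctylammonium bromide for full effect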
Summary of the method: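 Luminescent ATP readout (CellTiter-Glo, 30 min room temperature) after 24 h compound exposure at 37 C of a human lymphoblastoid line, 2500 cells/well. AC50 values derived by standard Hill fitting of qHTS concentration-response data.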

[14] = Cell Viability - LYMP2-006 (AID 978);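 note: cells exposed to compound for 24 hours; nearly all actives have a fitted effect of over 60% in size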; note: potency is the fitted concentration of half-maximal effect; for activity change, negative = cytotoxicity: % is set by controls: 0 for no effect and ±100 for the full control effect
Summary of the method: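 Cells are seeded at 2500 per well and rested 5 hr at 37 C. Compounds are added across a concentration series for 24 hr at 37 C, after which ATP is quantified by luciferase luminescence.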

[15] = Cell Viability - LYMP2-008 (AID 980); note: % is set by controls: 0 for no effect and ±100 for the full control effect; nearly all actives have a fitted effect of over 60% in size
Summary of the method: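 LYMP2-008 lymphoblastoid cells (2500/well) plated 5 h, then treated 24 h at 37 C in complete medium. Viability read as intracellular ATP by CellTiter-Glo luminescence after 30 min at room temperature; AC50 from Hill fits.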

[16] = Cell Viability - LYMP2-016 (AID 984)
Summary of the method: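 Cells were seeded at 2500 per well and rested 5 hr before a 24 hr compound exposure at 37 C. Viability was then gauged as cellular ATP by luciferase luminescence, with AC50 values fitted to the Hill equation.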

[17] = Cell Viability - LYMP1-002 - Assay at 40 hr (AID 994);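 note: 0% = DMSO only and full inhibition = 92 µM tetraoctylammonium bromide; nearly all actives have a fitted effect of over 60% in size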
Summary of the method: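 LYMP1-002 human lymphoblastoid cells (2500/well, complete medium) were treated with compounds for 40 hr at 37 C. Intracellular ATP was measured by CellTiter-Glo luminescence, and AC50 values came from Hill-equation fits of concentration-response data; tetraoctylammonium bromide was the positive control.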

[18] = molecular target: Thyroid hormone receptor beta (Homo sapiens) (UniProt P10828); experiment: qHTS assay for small molecule agonists of thyroid hormone receptor beta signaling (AID 588545; calls by dose curve)
Chain of Thyroid hormone receptor beta (Homo sapiens) (P10828 whole entry, looked up): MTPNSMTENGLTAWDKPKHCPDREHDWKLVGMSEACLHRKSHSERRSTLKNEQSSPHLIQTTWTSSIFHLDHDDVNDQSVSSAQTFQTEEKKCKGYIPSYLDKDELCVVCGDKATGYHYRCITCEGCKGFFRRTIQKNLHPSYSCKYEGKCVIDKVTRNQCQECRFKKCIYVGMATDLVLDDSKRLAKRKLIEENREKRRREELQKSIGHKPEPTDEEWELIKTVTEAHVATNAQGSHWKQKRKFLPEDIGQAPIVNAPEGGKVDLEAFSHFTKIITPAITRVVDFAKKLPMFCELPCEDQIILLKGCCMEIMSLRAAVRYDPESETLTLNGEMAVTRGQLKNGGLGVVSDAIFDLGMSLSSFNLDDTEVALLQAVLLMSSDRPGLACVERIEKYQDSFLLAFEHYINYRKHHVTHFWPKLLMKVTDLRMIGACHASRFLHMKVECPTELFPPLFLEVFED
Summary of the method: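 In this cell-based screen, titrated compounds act on HEK 293 cells held in medium with 2% charcoal/dextran FBS, NEAA and pyruvate for 18 hrs at 37 C. Responses are expressed relative to T3 (10 nM) as 100% and basal DMSO as 0%.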

[19] = molecular target: Voltage-gated inwardly rectifying potassium channel KCNH2 (Homo sapiens) (UniProt Q12809); experiment: qHTS Assay for Small Molecule Inhibitors of the Human hERG Channel Activity (AID 588834);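 note: top concentration of the series differs between compounds; % is set by controls: 0 for no effect and ±100 for the full control effect; lower thallium flux fluorescence means stronger hERG block; nearly all actives have a fitted effect of over 50% in size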
Chain of Voltage-gated inwardly rectifying potassium channel KCNH2 (Homo sapiens) (Q12809 whole entry, looked up): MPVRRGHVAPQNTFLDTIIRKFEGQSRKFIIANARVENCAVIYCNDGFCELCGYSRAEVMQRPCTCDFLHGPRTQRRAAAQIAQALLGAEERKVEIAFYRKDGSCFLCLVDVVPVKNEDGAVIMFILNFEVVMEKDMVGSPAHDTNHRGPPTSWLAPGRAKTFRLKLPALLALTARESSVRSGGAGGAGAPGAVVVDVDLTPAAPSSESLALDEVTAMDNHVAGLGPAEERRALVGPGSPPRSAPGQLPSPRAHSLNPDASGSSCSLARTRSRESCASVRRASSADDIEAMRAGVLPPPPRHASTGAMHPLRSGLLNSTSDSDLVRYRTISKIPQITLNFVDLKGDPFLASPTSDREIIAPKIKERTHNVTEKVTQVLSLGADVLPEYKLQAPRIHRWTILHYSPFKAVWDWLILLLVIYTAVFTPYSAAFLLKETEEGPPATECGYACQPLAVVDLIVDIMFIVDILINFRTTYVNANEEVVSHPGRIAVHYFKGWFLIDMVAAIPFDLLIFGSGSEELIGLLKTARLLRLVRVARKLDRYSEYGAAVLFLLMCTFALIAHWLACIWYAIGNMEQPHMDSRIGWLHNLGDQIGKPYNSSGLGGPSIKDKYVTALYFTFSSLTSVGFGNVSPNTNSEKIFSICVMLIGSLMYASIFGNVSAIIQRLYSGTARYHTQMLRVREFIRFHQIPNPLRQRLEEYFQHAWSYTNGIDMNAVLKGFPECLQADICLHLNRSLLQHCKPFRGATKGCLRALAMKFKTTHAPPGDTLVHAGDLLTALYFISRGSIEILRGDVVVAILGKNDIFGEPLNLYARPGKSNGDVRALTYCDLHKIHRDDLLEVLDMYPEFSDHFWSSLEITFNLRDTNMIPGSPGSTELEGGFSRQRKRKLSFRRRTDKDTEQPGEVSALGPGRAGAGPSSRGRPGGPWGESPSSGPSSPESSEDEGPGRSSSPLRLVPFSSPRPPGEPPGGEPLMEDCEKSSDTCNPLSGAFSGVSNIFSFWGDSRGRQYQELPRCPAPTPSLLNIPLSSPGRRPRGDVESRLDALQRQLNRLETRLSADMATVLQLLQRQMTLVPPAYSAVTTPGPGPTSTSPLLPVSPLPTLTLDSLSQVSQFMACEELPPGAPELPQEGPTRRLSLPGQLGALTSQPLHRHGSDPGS
Summary of the method: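 hERG-BacMam U2OS, 2000 cells/well; 0.7X FluxOR loading 1 hr RT dark; cpd ~10 min 37 °C; stim buffer; FDSS fluorescence 2 min @ 1 s; AC50 Hill fit.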

[20] = qHTS assay for small molecule agonists of the antioxidant response element (ARE) signaling pathway measured by Nrf2-dependant transcriptional activity (AID 720636; active = well fitted curve in the direction sought with a large enough effect in the repeat runs; an effect the other way counts as inactive or inconclusive; note: potency is the fitted concentration of half-maximal effect;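 for activation: HepG2 cells with an ARE-driven luciferase reporter; % of control where 0% means no effect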)
Summary of the method: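 Attachment 6 hr at 37 C, then compound versus DMSO vehicle for 16 hr in ARE-luc HepG2 cells (1% dialyzed FBS); luminescence recorded 30 min after ONE-Glo addition at room temperature.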

O=C(O)c1ccccc1C(c1ccc(O)cc1)c1ccc(O)cc1
inactive: activity change, negative = cytotoxicity [1] 6.19% | activity change, negative = cytotoxicity [2] 1.41% | caspase-3 activation [3] 1.36% | Potency [4] | Potency [5] | Potency [6] | Potency [7] | Potency [8] | Potency [9] | Potency [10] | Potency [11] | Potency [12] | Potency [13] | Potency [14] | Potency [15] | Potency [16] | Potency [17] | outcome [18] | Potency [19] | Potency [20]

c1ccc2scnc2c1
inactive: activity change, negative = cytotoxicity [1] -2.55% | activity change, negative = cytotoxicity [2] -4.16% | caspase-3 activation [3] -0.459% | Potency [4] | Potency [5] | Potency [6] | Potency [7] | Potency [8] | Potency [9] | Potency [10] | Potency [11] | Potency [12] | Potency [13] | Potency [14] | Potency [15] | Potency [16] | Potency [17] | outcome [18] | Potency [19] | Potency [20]

CCC(C)n1ncn(-c2ccc(N3CCN(c4ccc(OCC5COC(Cn6cncn6)(c6ccc(Cl)cc6Cl)O5)cc4)CC3)cc2)c1=O (configuration not stated)
inactive: Potency [19]

O[C@@H]([C@H](O)[C@@H](O)CBr)[C@@H](O)CBr
inactive: activity change, negative = cytotoxicity [1] 11.7% | activity change, negative = cytotoxicity [2] 2.79% | caspase-3 activation [3] 0.213% | Potency [4] | Potency [5] | Potency [6] | Potency [7] | Potency [8] | Potency [9] | Potency [10] | Potency [11] | Potency [12] | Potency [13] | Potency [14] | Potency [15] | Potency [16] | Potency [17] | outcome [18] | Potency [19] | Potency [20]

Cc1ccc(N)c([N+](=O)[O-])c1
inactive: activity change, negative = cytotoxicity [1] 2.46% | activity change, negative = cytotoxicity [2] 4.17% | caspase-3 activation [3] -0.471% | Potency [4] | Potency [5] | Potency [6] | Potency [7] | Potency [8] | Potency [9] | Potency [10] | Potency [11] | Potency [12] | Potency [13] | Potency [14] | Potency [15] | Potency [16] | Potency [17] | outcome [18] | Potency [19] | Potency [20]

COc1ccc2nc(N)sc2c1
inactive: activity change, negative = cytotoxicity [1] -0.684% | activity change, negative = cytotoxicity [2] -14.7% | caspase-3 activation [3] -5.35% | Potency [4] | Potency [5] | Potency [6] | Potency [7] | Potency [8] | Potency [9] | Potency [10] | Potency [11] | Potency [12] | Potency [13] | Potency [14] | Potency [15] | Potency [16] | Potency [17] | outcome [18] | Potency [19]

Cc1ccc([N+](=O)[O-])c(C)c1
inactive: activity change, negative = cytotoxicity [1] -14.6% | activity change, negative = cytotoxicity [2] -0.903% | caspase-3 activation [3] 0.882% | Potency [4] | Potency [5] | Potency [6] | Potency [7] | Potency [8] | Potency [9] | Potency [10] | Potency [11] | Potency [12] | Potency [13] | Potency [14] | Potency [15] | Potency [16] | Potency [17] | outcome [18] | Potency [19] | Potency [20]

O=C1c2ccccc2C(=O)C1c1ccc2ccccc2n1
active: Potency [1] 31.6 µM | Potency [14] 39.8 µM | Potency [20] 1.54 µM and 1.33 µM
inactive: activity change, negative = cytotoxicity [2] -13.3% | caspase-3 activation [3] -10.4% | Potency [4] | Potency [5] | Potency [6] | Potency [7] | Potency [10] | Potency [11] | Potency [12] | Potency [13] | Potency [16] | Potency [17] | outcome [18] | Potency [19]

CCC(O)OC(O)CC (configuration not stated)
inactive: activity change, negative = cytotoxicity [1] 5.7% and 11.3% | activity change, negative = cytotoxicity [2] -7.55% and -1.85% | caspase-3 activation [3] 0.389% and 0.685% | Potency [4] | Potency [5] | Potency [6] | Potency [7] | Potency [8] | Potency [9] | Potency [10] | Potency [11] | Potency [12] | Potency [13] | Potency [14] | Potency [15] | Potency [16] | Potency [17] | outcome [18] | Potency [19] | Potency [20]

COc1c2ccoc2cc2oc(=O)ccc12
inactive: activity change, negative = cytotoxicity [1] 0.867% | activity change, negative = cytotoxicity [2] -16.3% | caspase-3 activation [3] -0.404% | Potency [4] | Potency [5] | Potency [6] | Potency [7] | Potency [8] | Potency [9] | Potency [10] | Potency [11] | Potency [12] | Potency [13] | Potency [14] | Potency [15] | Potency [16] | Potency [17] | outcome [18] | Potency [19] | Potency [20]

CCCCCCCCCCCCCCC1CO1 (configuration not stated)
inactive: activity change, negative = cytotoxicity [1] 8.54% | activity change, negative = cytotoxicity [2] -7.28% | caspase-3 activation [3] 0.846% | Potency [4] | Potency [5] | Potency [6] | Potency [7] | Potency [8] | Potency [9] | Potency [10] | Potency [11] | Potency [12] | Potency [13] | Potency [14] | Potency [15] | Potency [16] | Potency [17] | outcome [18] | Potency [19] | Potency [20]

CCCN(CCC)C(=O)SCC
inactive: activity change, negative = cytotoxicity [1] -0.642% | activity change, negative = cytotoxicity [2] 6.23% | caspase-3 activation [3] 2.52% | Potency [4] | Potency [5] | Potency [6] | Potency [7] | Potency [8] | Potency [9] | Potency [10] | Potency [11] | Potency [12] | Potency [13] | Potency [14] | Potency [15] | Potency [16] | Potency [17] | outcome [18] | Potency [19] | Potency [20]

ClCCCl
inactive: activity change, negative = cytotoxicity [1] 3.03% | activity change, negative = cytotoxicity [2] -0.883% | caspase-3 activation [3] 2.03% | Potency [4] | Potency [5] | Potency [6] | Potency [7] | Potency [8] | Potency [9] | Potency [10] | Potency [11] | Potency [12] | Potency [13] | Potency [14] | Potency [15] | Potency [16] | Potency [17] | outcome [18] | Potency [19] | Potency [20]
